# MITF TRPM1 HTS – MITF TRPM1 promoter activation in melanoma cells; activation, % at 12.5 µM; hit rate 0.75% among 300,000; SK-MEL-5 TRPM1-promoter luciferase, 24 h; % of positive control, neutral wells = 0;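 active = mean activation of at least 80% with every replicate also reaching 80%; inconclusive = mean reaches 80% but some replicate falls short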;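 also: 0% = neutral control wells and 100% = parthenolide positive control wells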
# esBAF inh – SWI/SNF esBAF complex inhibition; AID 602393; reporter increase, % at 12.5 µM; hit rate 2% among 350,000; mouse ES cells, Bmi1-luciferase knock-in reporter, 24 h; 100% = twice the neutral-well signal; in the data active = activation above about 40%; inconclusive = no clear call, values can overlap the other calls;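 also: 0% = median of the plate's neutral control wells and 100% = double that signal; a rise in the Bmi1 reporter signal indicates esBAF inhibition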
# GAA850 FXN act – increases GAA850 frataxin promoter reporter activity | hit rate 0.56% among 360,000 | HEK293 lucGAA850 FXN promoter luciferase reporter, 24 h; percent of 10 µM SAHA response | activation, % at 6 µM;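 active = activation above the average of all compounds screened plus 3 SD, cutoff fixed separately per campaign, cut at about 7.5% in these data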;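 also: 0% = DMSO wells and 100% = 10 µM SAHA wells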
# Wnt act – Wnt/beta-catenin pathway activation; hit rate 1.2% among 300,000; Wnt/beta-catenin reporter cell assay, activator, plate reader; activation, % at 9.35 µM; in the data active = activation above about 30%, passing the limit was not always enough; inconclusive = no clear call, values can overlap the other calls;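 also: 0% = neutral control wells and 100% = positive control wells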
# GAA30 FXN cntr – GAA30 FXN promoter activation counter-screen; shares compounds with GAA850 FXN act; HEK293 lucGAA30 FXN promoter luciferase, 24 h; DMSO = 0%, 5 µM ipriflavone = 100%; activation, % at 6 µM; hit rate 66% among 1,900;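 active = mean activation above the mean of solvent-only control wells plus 3 SD, cut at about 22% in these data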;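 also: counterscreen of GAA850 promoter hits where activity marks nonselective or luminescence artifacts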
# FXN GAA850 conf – GAA850 FXN promoter activation confirmation. shares compounds with GAA850 FXN act. HEK293 lucGAA850 FXN promoter luciferase reporter, 24 h; 100% = activation by SAHA. activation, % at 6 µM. hit rate 86% among 1,900. AID 588351;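 active = mean activation above a set limit taken from the primary screen, cut at about 8% in these data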;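 also: 0% = DMSO wells and 100% = 10 µM SAHA wells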
# * = called active by the depositor; ? = inconclusive; nt = no result shown. Hits are enriched below; roughly 2.8% of the tested compounds scored in any of these assays.
SMILES,MITF TRPM1 HTS,esBAF inh,GAA850 FXN act,Wnt act,GAA30 FXN cntr,FXN GAA850 conf
C[C@@H]1CN([C@H](C)CO)C(=O)Cc2cc(NS(=O)(=O)c3cn(C)cn3)ccc2O[C@@H]1CN(C)Cc1ccncc1,nt,0,nt,nt,nt,nt
COc1ccc(NC(=O)N(C)C[C@H]2Oc3ccc(NC(=O)NC4CCCCC4)cc3C(=O)N([C@@H](C)CO)C[C@@H]2C)cc1,nt,0,nt,nt,nt,nt
CN1C(=O)c2cc(NC(=O)c3cccc(F)c3)ccc2OC[C@H]2O[C@@H](CC(=O)NCc3ccccc3Cl)CC[C@H]21,nt,-5,nt,nt,nt,nt
c1cn2c(Nc3ccc4c(c3)OCCO4)c(-c3ccc(N4CCOCC4)cc3)nc2cn1,30,nt,8.8*,49*,56*,18*
CCN(CC)CC(=O)Nc1nc(-c2ccc(Cl)cc2)cs1,11,12,1,nt,nt,nt
CCCNC(=O)C[C@@H]1CC[C@@H]2[C@@H](COc3ccc(NC(=O)c4cccc(F)c4)cc3C(=O)N2C)O1,nt,8,nt,nt,nt,nt
COc1ccccc1C(=O)NCCC(=O)NCCC12CC3CC(CC(C3)C1)C2,6,-2,8.1*,4,21,14*
CCOc1ccc(S(=O)(=O)Nc2ccccc2C(=O)Nc2ccccc2N2CCOCC2)cc1,1,-6,8.3*,nt,19,11*
Cc1noc(C)c1NC(=O)N(C)C[C@H]1Oc2ccc(NS(=O)(=O)c3ccc(Cl)cc3)cc2CC(=O)N([C@@H](C)CO)C[C@@H]1C,nt,3,nt,nt,nt,nt
CC(=O)N1CC[C@@H]2[C@H]1c1cc(C#Cc3cccnc3)ccc1N[C@@H]2CO,nt,2,nt,nt,nt,nt
CCc1cccc(CC)c1NC(=O)COC(=O)c1ccc2c(c1)S(=O)(=O)c1ccccc1C2=O,-2,nt,14*,2,26*,6
CCOC(=O)C(CC)n1cnc2c(nnn2-c2ccc(F)cc2)c1=O (configuration not stated),nt,1,19*,1,2,4
CS(=O)(=O)c1ccc(C(=O)OCC(=O)N2CCOCC2)cc1[N+](=O)[O-],nt,5,9.7*,-7,83*,39*
COc1ccc2c(c1)Cc1sc(NC(C)=O)nc1-2,75,41*,8.2*,nt,111*,32*
O=C(NCc1cccc(Cl)c1)c1ccc2c(c1)OCCO2,7,40,2,3,nt,nt
C/C(CC(=O)NCc1ccccc1Cl)=N/NC(=O)c1ccccn1,12,44*,8.2*,-1,50*,14*
COc1ccc(-c2cnc3c(c2)C(=O)N([C@@H](C)CO)C[C@H](C)[C@H](CN(C)C(=O)Cc2ccccn2)O3)cc1,nt,0,nt,nt,nt,nt
O=C(CSc1ccccn1)Nc1ccc2c(c1)OCCO2,50,?,3,-4,nt,nt
Cc1ccc(-c2noc(C3CCCN(C(=O)c4ccccc4)C3)n2)o1 (configuration not stated),65,23,7.7*,nt,107*,30*
C[C@@H]1CN([C@@H](C)CO)S(=O)(=O)c2ccc(C3=CCCCC3)cc2O[C@@H]1CN(C)S(=O)(=O)c1ccc(F)cc1,nt,-3,nt,nt,nt,nt
COc1cccc(NC(=O)Nc2cc(C)ccc2F)c1,nt,61*,8.2*,nt,80*,25*
[O-]/[N+](=C/c1ccc(F)cc1)c1ccc(Cl)cc1,50,nt,3,nt,nt,nt
CCCc1ccc(OCc2ccc(C(=O)N3CCSCC3)o2)cc1,39,47*,7.6*,12,100*,38*
NC(=S)Nc1nccc(-c2cccs2)n1,30,7,8.3*,22,94*,37*
Cc1cccc(C2Nc3ccccc3C(=O)N2c2ccccc2)n1 (configuration not stated),-9,2,-1,0,nt,nt
SMILES,MITF TRPM1 HTS,esBAF inh,GAA850 FXN act,Wnt act,GAA30 FXN cntr,FXN GAA850 conf
CCN(C(=O)c1cc2c(=O)n3ccccc3nc2n1C)C1CCCCC1,26,38,5,8,nt,nt
CCC(=O)N1C[C@H](C)[C@H](OC)CN(C)C(=O)c2ccc(NC(=O)c3ccc(F)cc3)cc2OC[C@@H]1C,nt,4,nt,nt,nt,nt
CCOc1ccc(Nc2ncnc3c2cnn3-c2ccccc2)cc1,44,-1,13*,-2,67*,21*
Cc1ccc(C(=O)Nc2cccc(-c3ccc(N4CCOCC4)nn3)c2)cc1C,76,nt,1,29,nt,nt
CCN(CC(O)c1cccc(O)c1)C(=O)C12CC3CC(CC(C3)C1)C2 (configuration not stated),12,9,19*,0,33*,23*
c1ccc2[nH]c(CCCc3nc4ccccc4[nH]3)nc2c1,nt,-3,0,2,nt,nt
C[C@H](CO)N1C[C@H](C)[C@H](CN(C)C(=O)C2CCC2)Oc2cc(C#C[C@@H](C)O)ccc2S1(=O)=O,nt,2,nt,nt,nt,nt
C[C@H]1CN([C@@H](C)CO)C(=O)c2cccc(NC(=O)C3CCCCC3)c2O[C@H]1CN(C)C,nt,-7,nt,nt,nt,nt
O=C(NCCc1ccc(Cl)cc1)c1n[nH]c2ccccc12,50,nt,3,2,nt,nt
COc1cccc(CNC(=O)Cn2cc3c(n2)CCCC3)c1,3,-1,16*,-2,23*,10*
C[C@@H]1CCCCO[C@H](CN(C)S(=O)(=O)c2ccc(Cl)cc2)[C@H](C)CN([C@@H](C)CO)C(=O)c2cc(NS(C)(=O)=O)ccc2O1,nt,5,nt,nt,nt,nt
Cc1cccnc1Nc1nc(-c2ccc(O)c(O)c2)cs1,45,-13,14*,15,107*,50*
CC=Cc1ccc2n(c1=O)C[C@H]1[C@H](CO)[C@@H](C(=O)NCC)N(CC3CCOCC3)[C@@H]21 (mixture of isomers),nt,9,nt,nt,nt,nt
COC(=O)Oc1ccc(/C=C/C(=O)OC(C)C)cc1OC(=O)OC,65,10,11*,-1,52*,32*
COc1ccc(NC(=S)Nc2ccccn2)cc1,?,58*,8.3*,36*,109*,32*
C[C@H](CO)N1C[C@H](C)[C@@H](CN(C)C(=O)C2CCC2)Oc2ncc(C#CC(C)(C)O)cc2C1=O,nt,1,nt,nt,nt,nt
C[C@@H]1CN([C@H](C)CO)C(=O)c2cc(-c3ccc(F)cc3)cnc2O[C@H]1CN(C)C(=O)Nc1ccc(F)cc1,nt,4,nt,nt,nt,nt
CCCN(C)C[C@H]1Oc2ncc(-c3ccccc3F)cc2C(=O)N([C@@H](C)CO)C[C@H]1C,nt,-17,nt,nt,nt,nt
O=c1sc(N2CCN(c3ccccc3F)CC2)nc2ccsc12,nt,69*,7.9*,54*,106*,40*
CCN(C[C@H]1N[C@@](CC)(C(=O)OC)[C@H]2C(=O)N(Cc3ccccc3)C(=O)[C@@H]12)C(=O)Nc1ccc(C(F)(F)F)cc1,5,-2,8.4*,-1,27*,14*
O=[N+]([O-])/C=C\c1ccc(N2CCCC2)c(F)c1,-92,3,8.6*,nt,19,31*
O=C(O)c1ccccc1NN=C1CCCCC1,12,83*,9.0*,4,38*,7
